Bioassay records deposited in PubChem BioAssay by National Center for Advancing Translational Sciences (NCATS).
Hits are enriched below; roughly 11% of the tested compounds scored in any of these assays.
SW480 rereplic: inducers of DNA re-replication in SW480 colon cancer cells. SW480 DNA re-replication, Hoechst DNA content imaging, 48 h. Potency, µM (titrated, usually from 46.1 µM), usual class: activators. 1.8% of 340,000 active. AID 624297; further: nearly all actives have a fitted effect of over 55% in size
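Image-based DNA-content assay: after two days of treatment, nuclei were labelled with the DNA dye Hoechst and imaged, and hits were compounds raising the count of nuclei showing high fluorescence intensity.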
IL-1B inflam inh: inflammasome signaling inhibition, IL-1 beta readout. THP-1 LPS/ATP IL-1B secretion, AlphaLISA, 16 h; stronger effect = lower value. activity change, % at 57.5 µM. 4.7% of 360,000 active. AID 743279; in the data active means activity change below about -50%; inconclusive means mostly about -30% to -49%
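THP-1 cells pretreated 1 hr with compounds (up to 57.5 uM final), then stimulated with LPS (250 ng/mL final) plus ATP (1.25 mM final); secreted IL-1B measured by AlphaLISA after 16 hr, decreased signal indicating inhibition.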
Gal4-VP16 FLuc: inhibits Gal4-VP16 luciferase reporter, ROR gamma counter-screen; Potency, µM (series often up to 53.6 µM), most hits filed as inhibitors; 3.5% of 310,000 active; Drosophila S2 Gal4-VP16 UAS-luciferase, luminescence, 20 h;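 further: Gal4-VP16 expression switched on by copper sulfate through the metallothionein promoter; nearly all actives have a fitted effect of over 50% in size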
MCF10A rereplic: DNA re-replication induction in MCF 10a cells. MCF 10A DNA re-replication, Hoechst nuclear intensity, 48 h. Potency, µM (highest dose often 46.1 µM), hits mostly activators. 2.9% of 350,000 active; further: nearly all actives have a fitted effect of over 50% in size
RORg inh: ROR gamma (mouse) transcription inhibition; P51450; Drosophila S2 Gal4-RORgamma UAS-luciferase reporter, 20 h; Potency, µM (doses to about 53.6 µM), most hits filed as inhibitors; 5.4% of 310,000 active; further: nearly all actives have a fitted effect of over 60% in size
Target sequence (P51450 whole entry, looked up, the tested form may be a part): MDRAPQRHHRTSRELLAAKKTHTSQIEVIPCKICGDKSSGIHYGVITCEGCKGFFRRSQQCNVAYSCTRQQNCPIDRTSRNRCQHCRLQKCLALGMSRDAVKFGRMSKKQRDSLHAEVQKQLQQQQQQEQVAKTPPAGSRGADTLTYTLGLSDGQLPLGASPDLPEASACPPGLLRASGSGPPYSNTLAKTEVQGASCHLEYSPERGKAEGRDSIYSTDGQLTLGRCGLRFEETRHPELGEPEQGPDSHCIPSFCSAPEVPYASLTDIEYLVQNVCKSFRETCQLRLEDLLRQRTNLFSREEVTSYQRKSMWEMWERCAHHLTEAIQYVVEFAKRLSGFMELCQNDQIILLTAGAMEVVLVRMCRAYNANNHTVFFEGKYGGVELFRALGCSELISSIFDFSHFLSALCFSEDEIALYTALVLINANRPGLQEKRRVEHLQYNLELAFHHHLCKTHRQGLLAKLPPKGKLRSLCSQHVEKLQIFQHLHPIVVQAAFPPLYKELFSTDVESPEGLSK
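Compounds are pin-transferred onto Drosophila Schneider cells expressing a copper-inducible Gal4–ROR gamma transactivation domain fusion. After 1 hr, copper sulfate is added to 700 uM final; luciferase is read 20 hr later.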
A number is an active result; 0 = inactive; ? = inconclusive; - = no result shown; [ ] = dose if it differs, or a comment. Unless noted, the call rests on the fitted dose curve; in most records, active means well fitted curve in the direction sought with a large enough effect; inconclusive means small, poorly fitted or top-dose-only effect, or another doubt; inactive means no such curve, though single readings can be large; an effect the other way counts as inactive or inconclusive.

SMILES	SW480 rereplic	IL-1B inflam inh	Gal4-VP16 FLuc	MCF10A rereplic	RORg inh
CCN(c1ccccc1)S(=O)(=O)c1ccc(NC(=S)NC(=O)c2cccs2)cc1	0[9.22 µM]	0	7.08µM	0	3.16µM
COc1ccc(OC)c(NC(=O)CSc2nnc(-c3ccco3)n2-c2ccccc2)c1	3.7µM	0	0	0	0
CC(C)c1nnc(NC(=O)c2nc(S(=O)(=O)Cc3ccccc3)ncc2Cl)s1	?	-103.4	11.2µM	?	22.4µM
O=C(NCc1ccccn1)C1(C(F)(F)F)C/C(=C\Cc2ccccc2)CCCO1 (stereo not given)	-	-	0	-	0
Cc1ccc(-c2nn(-c3ccccc3)cc2NC(=O)c2ccccc2)cc1	0	?	0	0	0
C=CCn1c(SCC(=O)NCc2ccc3c(c2)OCO3)nc2scc(-c3ccccc3)c2c1=O	0	?	0	0	0
COc1ccc(Cl)cc1NC(=O)CN(C)CC(=O)N(CC(C)C)c1c(N)n(CC(C)C)c(=O)[nH]c1=O	0	0	-	0	-
CCn1c(=O)n(CC)c2cc(N3CCCC3)c(NC(=O)c3cccc(OC)c3)cc21	0	0	0	?	0
Fc1ccc(Oc2nnnn2-c2ccccc2)cc1	0	-58.3	0	0	0
NC(=O)NC(=O)COC(=O)CCCSc1nc2ccccc2s1	?	0	8.9µM	0	11µM
O=C(Nc1cccc(Cl)c1)Nc1nnc(CSCCOc2ccc(Cl)cc2)s1	?	0	?	5.2µM	?
Clc1ccc(-n2nnnc2SCc2c(-c3ccccc3)nc3sccn23)cc1	0	0	6.31µM	0	?
CC(C)CN(C(=O)CN(C)CC(=O)Nc1ccc(Cl)c(C(F)(F)F)c1)c1c(N)n(CC(C)C)c(=O)[nH]c1=O	0	-65.8	-	?	-
O=Cc1cc2ccccc2nc1SCc1ccc(Cl)cc1	?	0	0	?	?
O=C(CNc1ccccc1Cl)c1ccc(Br)cc1	0	-77	?	?	0[1.91 µM]
Cc1cccc(NC(=S)NCCc2c[nH]c3ccccc23)c1	0	0	1µM	0	2.5µM
CCOc1ccc(CNC(=S)N/N=C/c2cccnc2)cc1	0	0	?	0	7.9µM
Cc1ccnc(SCc2cc(=O)c(OC(=O)c3ccc(Cl)c([N+](=O)[O-])c3)co2)n1	0	0	11.2µM	0	10µM
O=[N+]([O-])c1cccc(S(=O)(=O)N2CCCCC2)c1	0	0	0	0	0
COC(=O)COc1ccc(S(=O)(=O)Nc2ccc3c(c2)OCCO3)cc1C	0	-73	?	0	?
CCCC(C)(C)C(=O)N1CCC1(C)C(=O)Nc1cccc(OC)c1 (stereo not given)	-	0	-	-	-
Nc1ncnc2c1ncn2[C@@H]1O[C@H](CNCc2c(OCc3ccccc3F)ccc3ccccc23)[C@@H](O)[C@H]1O	?	-58.3	-	?	-
c1ccc(-c2nn3c(-c4ccccc4)nnc3o2)cc1	-	-51.3	-	-	-
COc1ccc(C2CC(c3ccc(OC)cc3O)=NN2C(=O)c2ccccc2)cc1 (stereo not given)	0	0	0	?	0
O=C(CSc1ccccc1)NCC1(N2CCCCC2)CCCCC1	0	0	-	0	-
SMILES	SW480 rereplic	IL-1B inflam inh	Gal4-VP16 FLuc	MCF10A rereplic	RORg inh
COc1cc2c(cc1OC)C(=O)CCC2	0	0	-	0	-
CC1=CC(=NOC(=O)c2cccc([N+](=O)[O-])c2)C=C(C)C1=O	?	-85.0	?	?	?
COc1ccc(-c2nnc(NC(=O)c3cc(Cl)ccc3Cl)o2)cc1	0	0	1.41µM	?	1.12µM
O=C(OCC(=O)N(CCc1ccccc1)Cc1ccccc1)c1ccccc1NCCO	0	0	0	0	0
COc1ccccc1-c1cc(=O)c2cc(O)ccc2o1	-	-	0	-	0
COc1ccc(CCNC(=O)CN2c3cccc4cccc(c34)S2(=O)=O)cc1	0	?	-	0	-
Cc1ccc(O)c(NC(=O)c2cc3nc4c(c(C(F)(F)F)n3n2)CCc2ccccc2-4)c1	0[9.22 µM]	-51	0	0	0
COc1cc2c(cc1OC)C(NC(=O)c1ccc(C)cc1)CC2=O (stereo not given)	0	0	0	0	0
CC(C)c1ccc2c(c1)C(c1cccs1)=NNC(c1ccncc1)=N2	0	0	0	0	0
COP(=O)(OC)c1nc(-c2cccc3ccccc23)oc1NCc1ccccc1	13µM	0	?	18µM	0
CC1=NN(C(=O)c2ccc(Cn3nc(C)c([N+](=O)[O-])c3C)o2)C(O)(C(F)(F)F)C1 (stereo not given)	0	0	7.08µM	0	2.51µM
COC(=O)C(Cc1ccc(O)cc1)NC(=O)NC12CC3CC(CC(C3)C1)C2 (stereo not given)	?	-62.8	0	?	0
COc1ccccc1Cc1c(-c2ccco2)nc2cc(C)c(Br)c(C)n12	-	0	-	-	-
COc1ccc(/C=C2/Sc3ccc(C(=O)NCCN4CCCCCC4)cc3NC2=O)cc1	?	-90	20µM	?	?
CCc1nc2c(OCc3ccc(Cl)cc3Cl)cccn2c1N(C)C(=O)c1ccccc1F	-	0	-	-	-
N#C/C(=C\c1c[nH]c2ccccc12)C(=O)Nc1ncc(Cc2ccc(Cl)cc2Cl)s1	?	-61	2.2µM	3.3µM	1.4µM
CN(Cc1ccccc1)C(=O)c1ccc(NC(=O)Cc2ccc(NC(=O)C3CCCN(S(=O)(=O)c4cccc([N+](=O)[O-])c4)C3)cc2)cc1 (stereo not given)	0	0	-	0	-
O=c1c2c([nH]c3ccccc13)CCCCC2	0	0	18µM	0	?
Cc1ccc(-c2nnc(Cc3ccc([N+](=O)[O-])cc3)o2)cc1	0	0	?	0	0.282µM
N#CCSc1ccccc1NC(=O)COC(=O)C1CCN(C(=O)c2ccc(Cl)cc2)CC1	-	0	-	-	-
C=CCn1c(NC(=O)c2ccccc2Cl)c(C#N)c2nc3ccccc3nc21	18µM	-60	?	16µM	?
COc1ccc(C(=O)N2CCC3(CCCN(c4ccccc4)C3)CC2)cc1	-	-	0	-	0
O=[N+]([O-])c1ccc(Sc2ccccc2)nc1	0	0	0	0	0
COc1ccc(OCC(=O)Nc2ccccc2-c2ccccc2)cc1	?	0	0	?	0
COc1ccccc1N1CCN(Cc2cc3c(cc2Br)OCCO3)CC1	0	?	0	0	0
SMILES	SW480 rereplic	IL-1B inflam inh	Gal4-VP16 FLuc	MCF10A rereplic	RORg inh
COC(=O)C1=CN(c2ccc3c(c2)OCO3)C(N)=C(C#N)C1c1cccc(F)c1 (stereo not given)	-	0	-	-	-
O=C(NC(=S)Nc1ccccc1N1CCOCC1)c1ccc(-c2cccc(Cl)c2)o1	0	0	5.6µM	?	2.5µM
COc1ccc(CCNC(=O)COc2cccc(-n3cnnn3)c2)cc1	0	0	-	0	-
O=C(CSc1nnc(-c2ccc(C(F)(F)F)cn2)s1)c1ccc(Cl)cc1	0	0	0	0	0
O=C(NCc1nnnn1-c1ccc(F)c(F)c1)c1ccc2c(c1)OCO2	0	0	-	0	-
COc1ccc(C(O)c2nc(-c3cccc(CO)c3)cs2)cc1 (stereo not given)	-	0	-	-	-
O=C(c1cccc(S(=O)(=O)Nc2ccccc2Cl)c1)N1CCCCCC1	0	0	-	0	-
CC(=O)Oc1ccc(-c2csc(Nc3ccc(Cl)cn3)n2)cc1	?	0	-	?	-
C=CCC1(CC=C)CCCN1C(=O)c1cc(COc2ccc(C)nc2)on1	0	0	8.91µM	0	?
